Assay results taken from PubChem BioAssay AID1159580 (chemical genetic matrix, 2015).
“And” between values parts separate entries of the source, which are not always exact repeats. Equal values may be shown once. Hit rate of the full screen: of about 5,500 compounds, about 2,000 (36%) were called active. Inconclusive results (about 18%) are left out. Rule as the data show it: active = normalized growth mostly below about 0.91 (no sharp cut-off); inconclusive = no clear call, values can overlap the other calls; inactive = mostly above about 0.92. This is one part of the list.

Test: chemical genetic growth profiling, strain panel (AID 1159580);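 also: tested at 20 µM; growth read once vehicle control cultures reached saturation at 30 °C; 1 = growth at the plate median or of vehicle wells; lower values mean less growth of the strain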
Conditions: S. cerevisiae deletion strains, growth OD

Measured: normalized growth

CN1CCCN=C1COC(=O)C(O)(c1ccccc1)C1CCCCC1 (stereo unspecified)
inactive: locus YAL013W, strain DEP1, stronger effect = lower value 1.01 | locus YAL021C, strain ccr4, stronger effect = lower value 1 | locus YAL026C, strain drs2, stronger effect = lower value 0.993 | locus YAL030W, strain snc1, stronger effect = lower value 0.996 | locus YBL061C, strain skt5, stronger effect = lower value 0.987 | locus YBR009C, strain hhf1, stronger effect = lower value 0.994 | locus YBR021W, strain FUR4, stronger effect = lower value 1.03 | locus YBR023C, strain chs3, stronger effect = lower value 0.987 | locus YBR171W, strain sec66, stronger effect = lower value 0.993 | locus YBR229C, strain ROT2, stronger effect = lower value 1.01 | locus YBR231C, strain swc5, stronger effect = lower value 1 | locus YBR279W, strain paf1, stronger effect = lower value 0.993 | locus YCL011C, strain gbp2, stronger effect = lower value 1 | locus YCL016C, strain dcc1, stronger effect = lower value 0.991 | locus YCL029C, strain bik1, stronger effect = lower value 0.99 | locus YCL061C, strain MRC1, stronger effect = lower value 0.994 | locus YCL069W, strain vba3, stronger effect = lower value 0.997 | locus YCR088W, strain abp1, stronger effect = lower value 0.997 | locus YDL005C, strain med2, stronger effect = lower value 0.98 | locus YDL035C, strain GPR1, stronger effect = lower value 1 | locus YDL040C, strain nat1, stronger effect = lower value 0.998 | locus YDL074C, strain BRE1, stronger effect = lower value 1.01 | locus YDL101C, strain DUN1, stronger effect = lower value 1.01 | locus YDL134C, strain PPH21, stronger effect = lower value 1.02 | locus YDL185W, strain tfp1, stronger effect = lower value 1 | locus YDL192W, strain arf1, stronger effect = lower value 0.999 | locus YDR001C, strain nth1, stronger effect = lower value 0.995 | locus YDR069C, strain doa4, stronger effect = lower value 0.99 | locus YDR101C, strain arx1, stronger effect = lower value 0.968 | locus YDR137W, strain rgp1, stronger effect = lower value 0.99 | locus YDR150W, strain NUM1, stronger effect = lower value 1.01 | locus YDR159W, strain sac3, stronger effect = lower value 1 | locus YDR162C, strain NBP2, stronger effect = lower value 1 | locus YDR195W, strain ref2 0.993 | locus YDR297W, strain sur2, stronger effect = lower value 1 | locus YDR318W, strain mcm21, stronger effect = lower value 0.983 | locus YDR334W, strain swr1, stronger effect = lower value 0.989 | locus YDR335W, strain msn5, stronger effect = lower value 0.997 | locus YDR388W, stronger effect = lower value 0.989 | locus YDR392W, strain spt3, stronger effect = lower value 1 | locus YDR502C, strain sam2, stronger effect = lower value 0.994 | locus YEL003W, strain gim4, stronger effect = lower value 0.997 | locus YEL037C, strain rad23, stronger effect = lower value 0.991 | locus YEL061C, strain CIN8 (second series), stronger effect = lower value 0.999 | locus YEL061C, strain CIN8, stronger effect = lower value 1.01 | locus YER015W, strain faa2, stronger effect = lower value 0.978 | locus YER016W, strain bim1, stronger effect = lower value 0.994 | locus YER110C, stronger effect = lower value 0.991 | locus YER111C, strain swi4, stronger effect = lower value 0.995 | locus YER155C, strain BEM2 (second series), stronger effect = lower value 1.01 | locus YER155C, strain BEM2, stronger effect = lower value 1.03 | locus YER167W, strain BCK2, stronger effect = lower value 1.01 | locus YFR010W, strain ubp6, stronger effect = lower value 1.01 | locus YGL078C, strain dbp3, stronger effect = lower value 0.987 | locus YGL086W, strain mad1, stronger effect = lower value 0.992 | locus YGL167C, strain pmr1, stronger effect = lower value 0.987 | locus YGL173C, strain kem1, stronger effect = lower value 0.987 | locus YGL227W, strain vid30, stronger effect = lower value 0.993 | locus YGL240W, strain doc1, stronger effect = lower value 1 | locus YGL248W, strain PDE1, stronger effect = lower value 1.01 | locus YGL253W, strain hxk2, stronger effect = lower value 0.998 | locus YGR078C, strain PAC10, stronger effect = lower value 0.991 | locus YGR135W, strain pre9, stronger effect = lower value 0.978 | locus YGR229C, strain SMI1, stronger effect = lower value 0.99 | locus YGR252W, strain gcn5, stronger effect = lower value 1.05 | locus YHR013C, strain ard1, stronger effect = lower value 0.981 | locus YHR027C, strain rpn1, stronger effect = lower value 0.991 | locus YHR030C, strain SLT2, stronger effect = lower value 1.01 and 0.997 | locus YHR079C, strain IRE1 (second series), stronger effect = lower value 0.988 | locus YHR079C, strain IRE1, stronger effect = lower value 1.01 | locus YHR094C, strain hxt1, stronger effect = lower value 0.985 | locus YHR129C, strain ARP1, stronger effect = lower value 1.02 | locus YHR142W, strain chs7, stronger effect = lower value 0.998 | locus YHR200W, strain rpn10, stronger effect = lower value 0.993 | locus YIL066C, strain RNR3, stronger effect = lower value 1 | locus YIL073C, strain SPO22, stronger effect = lower value 0.999 | locus YIL125W, strain kgd1, stronger effect = lower value 0.998 | locus YIR030C, strain dcg1, stronger effect = lower value 0.985 | locus YJL092W, strain hpr5, stronger effect = lower value 0.997 | locus YJL095W, strain BCK1 (second series), stronger effect = lower value 0.998 | locus YJL095W, strain BCK1, stronger effect = lower value 1 and 1.01 | locus YJL115W, strain asf1, stronger effect = lower value 0.986 | locus YJL129C, strain trk1, stronger effect = lower value 1.02 | locus YJL134W, strain LCB3, stronger effect = lower value 1.01 | locus YJL154C, strain vps35, stronger effect = lower value 0.996 | locus YJL166W, strain qcr8, stronger effect = lower value 0.99 | locus YJL168C, strain set2, stronger effect = lower value 0.992 | locus YJL187C, strain SWE1 (second series), stronger effect = lower value 1.01 | locus YJL187C, strain SWE1, stronger effect = lower value 0.999 | locus YJR043C, strain POL32, stronger effect = lower value 1 | locus YJR066W, strain TOR1, stronger effect = lower value 0.952
